Test [1] is described as follows: qHTS assay to test for compound auto fluorescence at 535 nm (green) in HEK293 cells (AID 720680). For orientation: In qHTS, concentration-response curves come from the screen itself.
The nature of test [2]: qHTS assay to test for compound auto fluorescence at 460 nm (blue) in HEK293 cell free culture (AID 720681). A digest of the protocol: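 Blue fluorescence (Ex 405/Em 460 nm, triamterene-equivalent) was read immediately after pin transfer of compound or DMSO into medium (DMEM, 10% FBS) without cells.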
Test [3] in a line: qHTS assay to test for compound auto fluorescence at 535 nm (green) in HEK293 cell free culture (AID 720682). Put shortly:
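Steps: dispense DMEM/10% FBS into empty wells; pin in compound or DMSO; measure fluorescence at 485/535 nm. Values are fluorescein equivalents.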

Test [4] can be described thus: qHTS assay to test for compound auto fluorescence at 590 nm (red) in HEK293 cell free culture (AID 720683). A digest of the protocol:
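Red-channel autofluorescence of compounds in culture medium (DMEM, 10% FBS), no cells, measured at 540/590 nm. Rose Bengal sodium is the reference fluorophore for equivalence.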

Test [5] in a line: qHTS assay to test for compound auto fluorescence at 590 nm (red) in HepG2 cell free culture (AID 720684). A digest of the protocol:
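No cells present: MEM + 10% FBS only. Compound pinned in, red label read (540/590 nm). Activity = fluorescence equivalent to Rose Bengal sodium.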

The nature of test [6]: qHTS assay to test for compound auto fluorescence at 460 nm (blue) in HepG2 cell free culture (AID 720685). A digest of the protocol:
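Cell-free plates of MEM plus 10% FBS received 23 nL compound or DMSO vehicle; blue-channel (405/460 nm) intensity scored against triamterene as reference fluorophore.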

Test [7] is described as follows: qHTS assay to test for compound auto fluorescence at 535 nm (green) in HepG2 cell free culture (AID 720686).
Test [8] can be described thus: qHTS assay to test for compound auto fluorescence at 460 nm (blue) in HepG2 cells (AID 720687). A digest of the protocol:
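Blue-channel autofluorescence (Ex/Em 405/460 nm, triamterene-equivalent) was measured after 1 hr compound exposure at 37 C, 5% CO2. Cells were HepG2, plated overnight at 37 C in MEM plus 10% FBS.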

Test [9] can be described thus: qHTS assay to identify small molecule antagonists of the glucocorticoid receptor (GR) signaling pathway - cell viability counter screen (AID 720693). Note: nearly all actives have a fitted effect of over 55% in size. Note: potency is the fitted concentration of half-maximal effect.
Test [10] can be described thus: qHTS assay for identifying genotoxic compounds that show differential cytotoxicity against isogenic chicken DT40 cell lines with known DNA damage response pathways - wild type cell line (AID 743012). Note: nearly all actives have a fitted effect of over 60% in size. Note: potency is the fitted concentration of half-maximal effect. Put shortly:
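Cytotoxicity in repair-proficient parental chicken DT40 cells serves as the comparator for Rad54/Ku70- and Rev3-deficient lines. Cells were exposed to compounds for 40 h at 37 C/5% CO2, and ATP-based luminescence (CellTiter-Glo) measured viability.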

The nature of test [11]: qHTS assay for identifying genotoxic compounds that show differential cytotoxicity against isogenic chicken DT40 cell lines with known DNA damage response pathways - Rev3 mutant cell line (AID 743014). Note: nearly all actives have a fitted effect of over 55% in size. Note: potency is the fitted concentration of half-maximal effect.
The nature of test [12]: qHTS assay for identifying genotoxic compounds that show differential cytotoxicity against isogenic chicken DT40 cell lines with known DNA damage response pathways - Rad54/Ku70 mutant cell line (AID 743015). Note: nearly all actives have a fitted effect of over 60% in size. Note: potency is the fitted concentration of half-maximal effect.
A short description of test [13]: qHTS assay to identify small molecule antagonists of the androgen receptor (AR) signaling pathway - cell viability counter screen (AID 743033; note: nearly all actives have a fitted effect of over 45% in size; note: potency is the fitted concentration of half-maximal effect).
The target in test [14] is Androgen receptor (Homo sapiens) (UniProt P10275). The test is described as follows: qHTS assay to identify small molecule agonists of the androgen receptor (AR) signaling pathway using the MDA cell line (AID 743040; note: nearly all actives have a fitted effect of over 20% in size). A digest of the protocol: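 Stable MMTV-luciferase reporter in MDA-kb2 cells; note the promoter carries GR as well as AR response elements. 16 h compound treatment, 37C, 0% CO2; ONE-Glo luminescence endpoint.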
Sequence of Androgen receptor (Homo sapiens) (P10275 whole entry, looked up): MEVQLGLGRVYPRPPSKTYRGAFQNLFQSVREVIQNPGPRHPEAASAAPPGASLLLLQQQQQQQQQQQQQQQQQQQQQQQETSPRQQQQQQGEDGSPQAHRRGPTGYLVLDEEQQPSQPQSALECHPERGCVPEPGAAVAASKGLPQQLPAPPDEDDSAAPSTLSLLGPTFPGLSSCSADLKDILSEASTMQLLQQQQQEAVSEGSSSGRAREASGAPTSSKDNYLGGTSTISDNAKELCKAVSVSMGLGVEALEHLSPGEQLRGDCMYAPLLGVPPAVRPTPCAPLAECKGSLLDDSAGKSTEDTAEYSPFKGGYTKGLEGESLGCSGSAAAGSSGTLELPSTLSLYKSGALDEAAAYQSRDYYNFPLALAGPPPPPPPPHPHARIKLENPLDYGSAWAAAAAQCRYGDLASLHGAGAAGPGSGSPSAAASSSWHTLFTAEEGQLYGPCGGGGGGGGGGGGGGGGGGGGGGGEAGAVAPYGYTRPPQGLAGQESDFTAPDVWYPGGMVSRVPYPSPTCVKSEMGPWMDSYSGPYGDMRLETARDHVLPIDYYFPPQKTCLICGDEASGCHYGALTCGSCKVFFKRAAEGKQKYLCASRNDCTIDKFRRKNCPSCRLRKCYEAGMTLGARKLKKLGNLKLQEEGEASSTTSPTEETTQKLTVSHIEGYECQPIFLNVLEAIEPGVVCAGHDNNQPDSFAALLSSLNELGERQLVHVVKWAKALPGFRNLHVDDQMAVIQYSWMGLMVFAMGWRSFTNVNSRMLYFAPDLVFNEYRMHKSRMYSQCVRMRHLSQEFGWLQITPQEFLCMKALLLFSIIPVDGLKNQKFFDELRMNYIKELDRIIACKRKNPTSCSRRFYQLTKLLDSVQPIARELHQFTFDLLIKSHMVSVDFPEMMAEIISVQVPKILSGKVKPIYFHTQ

Test [15] shares this target. The test is described as follows: qHTS assay to identify small molecule antagonists of the androgen receptor (AR) signaling pathway using the MDA cell line (AID 743042; note: potency is the fitted concentration of half-maximal effect; nearly all actives have a fitted effect of over 55% in size). Put shortly: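 Antagonist mode: compounds plus R1881 agonist added to MDA-kb2 AR-luc cells, incubated 16 h at 37C. Luciferase reporter luminescence quantified, with multiplexed CellTiter-Fluor readout for cell viability.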

For test [16] the target is unchanged. In words: qHTS assay to identify small molecule antagonists of the androgen receptor (AR) signaling pathway (AID 743035; active = well fitted inhibition curve with a large enough effect in the signal ratio in the repeat runs, not every such curve was filed as active; the % refers to the signal ratio; note: potency is the fitted concentration of half-maximal effect). Put shortly:
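Steps: seed AR-UAS-bla GripTite HEK293 cells, incubate 4 h at 37C; pin in test compound, then add agonist R1881; incubate 16 h at 37C; add LiveBLAzer B/G FRET substrate, 2 h at room temperature; read fluorescence.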

The target is the same in test [17]. In words: qHTS assay to identify small molecule agonists of the androgen receptor (AR) signaling pathway (AID 743036; active = well fitted activation curve with a large enough effect in the signal ratio in the repeat runs, with a control signal flat, not every such curve was filed as active; the % refers to the signal ratio). A digest of the protocol: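 Reporter line: GeneBLAzer AR-UAS-bla-GripTite (HEK293). Steps: plate cells, 4 h rest, add compounds, 16 h at 37C, add LiveBLAzer B/G substrate, 2 h at RT, read fluorescence.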
Test [18] in a line: qHTS assay to identify small molecule antagonists of the androgen receptor (AR) signaling pathway using the MDA cell line - cell viability counter screen (AID 743041; note: nearly all actives have a fitted effect of over 45% in size; note: potency is the fitted concentration of half-maximal effect). Put shortly: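 Using the breast carcinoma line MDA-kb2 AR-luc, test chemicals were co-incubated with R1881 for 16 h; CellTiter-Fluor reagent, added at 15.5 h, provided a fluorescence measure of live cells.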

Unmarked numbers belong to inactive results. Inconclusive results are not listed. Active and inactive are the calls of the source. Unless noted, calls come from the whole dose curve; as a rule, active = well fitted curve in the direction sought with a large enough effect in the repeat runs; inconclusive = weak or mixed curves; inactive = no such curve, though single readings can be large; an effect the other way counts as inactive or inconclusive.

For the compound `[Cl][Hg][c]1ccccc1`, the result in [1], in test [3], in [4], in [5] and in test [14] was inactive. Moreover, the Potency result in test [2], in [6], in [7] and in test [8] was “inactive” in each case. The Potency in test [9] is 0.309 µM (active); in [10], 0.122 µM (active); in test [11] it was 0.172 µM (active); in [12], 0.0863 µM (active); in test [13] it was 1.38 µM (active); in test [15] it was 0.969 µM (active).

On to `COP(=O)(OC)O/C(=C\Cl)c1cc(Cl)c(Cl)cc1Cl`, for which the result in [1], in [3], in test [4], in test [5], in test [17] and in test [14] was inactive. Besides, the Potency result in test [2], in [6], in [7], in [8], in test [9] and in test [18] was “inactive” each time. The Potency in test [10] was 17.2 µM (active); in [11] it was 30.6 µM (active); in test [12], 17.2 µM (active); in test [16] it was 21.9 µM (active); in test [15] it was 54.5 µM (active).

Take `Brc1ccc(Oc2ccc(Br)cc2Br)c(Br)c1`: the compound was called inactive in test [1], in test [3], in test [4] and in test [5]. Further, the Potency entry in [2], in test [6], in test [7], in [8], in [9] and in test [10] was “inactive” each time. The Potency result in test [11], in [12], in test [13] and in test [18] was “inactive” each time.

On to `CN/C(=N\[N+](=O)[O-])NCc1cnc(Cl)s1`, for which the result in test [1], in test [3], in test [4] and in test [5] was inactive. Also, the Potency result in [2], in [6], in test [7], in test [8], in [9] and in test [10] was “inactive” each time. For the same compound, the Potency result in test [11], in test [12], in test [13] and in test [18] was “inactive” each time.

Turning to `[Cl-].[Cl-].[Cl-].[Yb+3]`, the call in test [1], in test [3], in [4] and in test [5] was inactive. Further, the Potency result in test [2], in [6], in test [7], in test [8], in test [9] and in test [10] was “inactive” each time. Also, the Potency entry in [11], in test [12] and in [13] was “inactive” in each case.

As for `CCOP(=S)(OCC)SC(CCl)N1C(=O)c2ccccc2C1=O` (stereo unspecified), the call in test [1], in [3], in test [4], in [5], in test [17] and in test [14] was inactive. Moreover, the Potency entry in [2], in test [6], in [7], in test [8], in test [9] and in test [18] was “inactive” in each case. The Potency in [10] is 48.6 µM (active); in test [11], 43.3 µM (active); in [12] it was 61.1 µM (active); in test [15], 61.1 µM (active).

For `CC(C)=CCN1CC[C@@]2(C)c3cc(O)ccc3C[C@@H]1[C@@H]2C`, the compound was classed as inactive in [1], in [3], in test [4] and in test [5]. For the same compound, the Potency entry in [2], in [6], in test [7], in test [8], in test [9] and in [13] was “inactive” throughout. For the same compound, the Potency in test [10] was 19 µM (active); in test [11] it was 26.9 µM (active); in test [12] it was 60.2 µM (active).

Consider `O=[N+]([O-])c1ccccc1-c1ccccc1`, for which the compound was called inactive in [1], in test [3], in test [4] and in test [5]. Moreover, the Potency entry in [2], in [6], in [7], in test [8], in [9] and in test [10] was “inactive” in each case. Also, the Potency entry in test [11], in test [12], in test [13] and in test [18] was “inactive” in each case.

As to `CC(C)[C@@H](Nc1ccc(C(F)(F)F)cc1Cl)C(=O)OC(C#N)c1cccc(Oc2ccccc2)c1` (stereo partly specified), the call in test [1], in test [3], in test [4] and in test [5] was inactive. For the same compound, the Potency entry in test [2], in test [6], in test [7], in test [8], in test [9] and in test [10] was “inactive” each time. Further, the Potency result in test [11], in test [13] and in test [18] was “inactive” throughout.

Regarding `CC(=O)[O-].CC(=O)[O-].O.O.O.[Pb+2]`, the compound was called inactive in [1], in test [3], in [4] and in [5]. Also, the Potency entry in test [2], in test [6], in test [7], in [8], in test [9] and in [10] was “inactive” each time. Moreover, the Potency result in [11] and in [13] was “inactive” in each case.

In the case of `CN1C(=O)[C@@H](NC(=O)c2cc3ccccc3[nH]2)N=C(c2ccccc2)c2ccccc21`, the outcome in test [1], in test [3], in [4] and in [5] was inactive. Besides, the Potency result in test [2], in [6], in test [7], in [8], in test [9] and in [13] was “inactive” each time. The Potency result in test [18] is “inactive”. Besides, the figures for the Potency in test [10] and in test [12] were 10.6 µM (active) and 18.8 µM (active), respectively.

For `CC1CN1` (stereo unspecified), the call in test [1], in test [3], in test [4] and in test [5] was inactive. Also, the Potency result in test [2], in test [6], in test [7], in [8], in [9] and in [18] was “inactive” in each case.

As for `c1ccc(N=NNc2ccccc2)cc1`, the result in [1], in test [3], in [4] and in test [5] was inactive. The Potency result in test [2], in test [6], in test [7], in [8], in test [9] and in test [13] was “inactive” throughout.

With `O.O.O.O.O.O.O=S(=O)([O-])[O-].[Ni+2]`, the call in [1], in [3], in test [4] and in [5] was inactive. Besides, the Potency result in [2], in [6], in test [7], in test [8], in [9] and in test [13] was “inactive” in each case. In addition, the Potency in [11] is 26.1 µM (active).

Regarding `C=C(C)C(=O)[O][Sn]([CH2]CCC)([CH2]CCC)[CH2]CCC`, the compound was classed as inactive in test [1], in [3], in test [4] and in test [5]. Moreover, the Potency result in [2], in test [6], in test [7] and in test [8] was “inactive” throughout. Besides, the Potency in [9] was 0.776 µM (active); in test [10] it was 0.486 µM (active); in test [11] it was 0.686 µM (active); in test [12], 0.545 µM (active); in [18] it was 1.93 µM (active).

In the case of `O=C(Cl)c1ccccc1F`, the call in [1], in [3], in [4] and in test [5] was inactive. The Potency entry in test [2], in [6], in test [7], in [8], in test [9] and in test [10] was “inactive” throughout. In addition, the Potency entry in [12], in test [13] and in test [18] was “inactive” each time.

Values taken from PubChem BioAssay (Tox21).
